Screens deposited in PubChem BioAssay by National Center for Advancing Translational Sciences (NCATS).
An excerpt weighted towards active compounds, which were near 0.9% of everything screened.
gsp antag: gsp mutant antagonism; gsp-mutant cells, cAMP HTRF, 30 min; Potency, µM (titrated, usually from 76.9 µM), hits mostly inhibitors; 0.4% of 340,000 active; AID 624288; calls by dose curve; cell line not stated here;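 note: intracellular cAMP measured with PDE inhibitor Ro 20-1724 present during compound exposure; nearly all actives have a fitted effect of over 65% in size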
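HTRF cAMP measurement after 30 min RT detection following 30 min, 37C compound treatment alongside […] (added as 300 uM solution) in G418-selected cells seeded at 2000/well and grown 16–24 h.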
gsp ag: gsp mutant agonism; gsp mutant cells, cAMP HTRF, 30 min; Potency, µM (titrated, usually from 76.9 µM), most hits filed as activators; 0.13% of 340,000 active; active = well fitted activation curve with a large enough effect; inconclusive = small, poorly fitted or top-dose-only effect, or another doubt; inactive = no such curve, though single readings can be large or run the other way; cell line not stated here;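 note: phosphodiesterase inhibitor Ro 20-1724 added with compounds to block cAMP breakdown; nearly all actives have a fitted effect of over 60% in size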
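Cells stably selected in G418 were plated at 2000/well, grown 16-24 hr, then given compounds in DMSO with the PDE inhibitor […] (300 uM solution added) for 30 min at 37C; cAMP was read by HTRF.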
RXFP1 antag: RXFP1 (human) relaxin receptor antagonism; Q9HBX9; HEK293-RXFP1, relaxin-stimulated cAMP HTRF, 30 min; hits give low values; activity change, negative = inhibition, % at 57.5 µM; 0.59% of 350,000 active; AID 1259400;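 active = activity change of -60% or lower, but not beyond a set lower limit; inconclusive = change between -60% and -40%, or beyond the set limit; inactive = change above -40%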
Target sequence (Q9HBX9 whole entry, looked up): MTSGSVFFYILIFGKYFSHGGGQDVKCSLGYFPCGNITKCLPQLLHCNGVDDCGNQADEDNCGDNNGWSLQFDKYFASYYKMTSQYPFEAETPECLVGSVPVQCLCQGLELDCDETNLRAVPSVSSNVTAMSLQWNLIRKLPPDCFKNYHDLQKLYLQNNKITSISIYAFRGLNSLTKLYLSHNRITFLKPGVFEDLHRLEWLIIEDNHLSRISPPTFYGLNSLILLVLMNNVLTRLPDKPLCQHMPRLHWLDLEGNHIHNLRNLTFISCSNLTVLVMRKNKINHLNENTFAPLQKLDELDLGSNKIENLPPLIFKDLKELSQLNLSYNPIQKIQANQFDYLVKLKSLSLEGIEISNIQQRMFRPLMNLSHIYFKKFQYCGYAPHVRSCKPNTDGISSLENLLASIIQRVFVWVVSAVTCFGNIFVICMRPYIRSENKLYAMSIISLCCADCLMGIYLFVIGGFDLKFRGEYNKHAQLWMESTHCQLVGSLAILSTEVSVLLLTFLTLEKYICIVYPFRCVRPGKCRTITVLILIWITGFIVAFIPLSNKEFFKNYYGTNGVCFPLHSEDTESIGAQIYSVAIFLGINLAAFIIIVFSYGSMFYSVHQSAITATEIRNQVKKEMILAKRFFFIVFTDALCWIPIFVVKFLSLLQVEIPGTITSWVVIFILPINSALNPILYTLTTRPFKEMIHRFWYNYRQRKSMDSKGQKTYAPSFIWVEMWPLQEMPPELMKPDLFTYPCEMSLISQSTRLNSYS
RXFP1 ag: agonists of human relaxin receptor RXFP1; HEK293T-RXFP1 cAMP TR-FRET, 30 min; response scale: percent of porcine relaxin response, buffer zero; Potency, µM (top dose mostly 57.5 µM), most hits filed as activators; 0.3% of 370,000 active; active = well fitted activation curve with a large enough effect; inconclusive = small, poorly fitted or top-dose-only effect; note: nearly all actives have a fitted effect of over 60% in size
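HEK293T cells stably expressing RXFP1 were pretreated with the PDE4 inhibitor Ro 20174, exposed to compounds for 30 min at 37C, lysed, and cAMP was read by TR-FRET. Data normalized to buffer (basal) and 29 nM porcine relaxin (100%).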
Hits are given with their value; 0 = inactive; ? = inconclusive; - = no result given; [ ] = dose if it differs, or a comment.

SMILES	gsp antag	gsp ag	RXFP1 antag	RXFP1 ag
CC(=O)C1CCC2C3CC=C4CC(SC(=N)N)CCC4(C)C3CCC12C (centres undefined)	0	0	-105	-
COc1ccc(CNC(=O)CCc2nnc3ccc(N4CCC5(CC4)OCCO5)nn23)cc1	0	0	0	?
N#Cc1ccc(-c2ccc(OCC(=O)NN=Cc3ccncc3)cc2)cc1	35µM	0	0	-
O=C(Nc1ccc(N2CCN(c3ncccc3C(F)(F)F)CC2)nc1)c1cccs1	50µM	0[15.4 µM]	-69	0
CCCCn1c(=N)n(CCOc2ccc(C)cc2)c2ccccc21	0	0	-75	0
Cc1cccc(-c2noc(-c3ccccc3OCC(=O)Nc3ccc([N+](=O)[O-])cc3)n2)c1	-	-	-	0
CC(C)OCCCNC(=O)c1c2c(nc3ccccc13)C(=O)N(C1CCCCC1)C2	-	-	0	0
CCOC(=O)N1CCN(C(=O)CCCN2C(=O)CSc3nc(C)cc(C)c32)CC1	50µM	0	0	0
CCc1nc(SCc2ccc(F)cc2)[nH]c(=O)c1C#N	35µM	0	0	0
Cc1ccc(O)c(NC(=O)CCS(=O)(=O)c2nc(-c3cccs3)cc(C(F)(F)F)n2)c1	-	-	0	0
Cc1ccc(CS(=O)(=O)c2ncc(Cl)c(C(=O)Nc3nnc(C(C)C)s3)n2)cc1	18µM	0[15.4 µM]	-93	0
O=C1CSc2ccc(C(=O)Nc3cccc(S(=O)(=O)Nc4ccc(Br)cc4)c3)cc2N1	40µM	0	0	0
O=C(Nc1ccc(Br)cc1F)c1ccc2c(c1)N(Cc1ccccc1)C(=O)CS2=O (centres undefined)	?	0	-72	0
CCOC(=O)c1cccc(NC(=O)CCCn2nc(C)c3c(C)n(-c4ccccc4)nc3c2=O)c1	-	-	0	0
CCc1cccc(NC(=O)c2coc(=O)c3ccccc23)c1	-	-	-	0
COC(=O)c1sccc1NC(=O)CN(C)NS(=O)(=O)c1ccc(F)cc1	50µM	0	0	0
COC(=O)C1=C(C)NC(C)=C(C(=O)OCCc2ccc(N3CCN(C(c4ccccc4)c4ccccc4)CC3)cc2)C1c1cccc([N+](=O)[O-])c1 (centres undefined)	-	-	0	-
